Laboratory results as given in PMC4336329 (PLoS ONE, 2015).
In all, about 310,000 compounds went through this assay and about 14,000 (4.5%) showed an effect of 50% or more. Effects have a minus sign here. Only a selection was taken, and strong results are over-represented in it overall.

Each molecule was assayed against human ether-à-go-go-related gene (hERG) potassium channel (human, UniProt Q12809) (assay: primary screen, population patch clamp on CHO cells stably expressing hERG; higher = less effect of the substance).
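Further: peak tail current of the secondary pulse compared with the same well before compound.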

Sequence of human ether-à-go-go-related gene (hERG) potassium channel (Q12809 whole entry, looked up): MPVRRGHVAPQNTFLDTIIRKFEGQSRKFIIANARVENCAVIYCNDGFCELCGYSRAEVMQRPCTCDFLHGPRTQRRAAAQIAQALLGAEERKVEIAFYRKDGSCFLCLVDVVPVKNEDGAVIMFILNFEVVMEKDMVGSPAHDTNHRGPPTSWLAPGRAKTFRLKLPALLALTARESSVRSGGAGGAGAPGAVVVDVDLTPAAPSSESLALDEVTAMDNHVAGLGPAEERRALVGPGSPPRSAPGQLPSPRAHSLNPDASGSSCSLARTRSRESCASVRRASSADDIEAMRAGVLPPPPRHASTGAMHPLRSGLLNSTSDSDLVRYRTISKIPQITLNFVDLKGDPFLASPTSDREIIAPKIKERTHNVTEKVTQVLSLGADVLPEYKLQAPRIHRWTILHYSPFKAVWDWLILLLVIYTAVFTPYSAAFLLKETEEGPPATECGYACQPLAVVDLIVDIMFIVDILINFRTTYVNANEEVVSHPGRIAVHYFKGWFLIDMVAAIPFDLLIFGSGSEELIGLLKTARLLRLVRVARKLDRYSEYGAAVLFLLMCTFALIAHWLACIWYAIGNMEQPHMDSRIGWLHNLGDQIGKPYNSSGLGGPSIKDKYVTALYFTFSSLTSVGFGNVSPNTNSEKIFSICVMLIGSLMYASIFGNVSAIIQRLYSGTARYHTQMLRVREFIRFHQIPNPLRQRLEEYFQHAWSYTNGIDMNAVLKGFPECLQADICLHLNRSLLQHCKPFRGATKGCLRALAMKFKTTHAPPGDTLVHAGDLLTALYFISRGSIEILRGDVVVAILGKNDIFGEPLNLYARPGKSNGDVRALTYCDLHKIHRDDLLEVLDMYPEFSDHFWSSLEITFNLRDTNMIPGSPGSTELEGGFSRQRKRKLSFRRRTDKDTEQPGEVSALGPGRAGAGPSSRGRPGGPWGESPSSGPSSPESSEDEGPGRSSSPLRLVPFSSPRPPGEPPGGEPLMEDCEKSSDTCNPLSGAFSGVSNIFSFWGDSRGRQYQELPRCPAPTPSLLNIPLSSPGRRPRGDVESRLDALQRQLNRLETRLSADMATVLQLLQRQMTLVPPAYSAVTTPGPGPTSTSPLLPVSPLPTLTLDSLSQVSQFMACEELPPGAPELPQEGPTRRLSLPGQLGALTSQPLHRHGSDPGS

Structure (SMILES)	hERG current change (%, negative = inhibition) at 10uM [%]
Cc1[nH]n(-c2ccc([N+](=O)[O-])cc2)c(=O)c1C=NCCN1CCN(C(=O)c2ccccc2)CC1	-71.6
N=c1c(C(=O)NCCc2ccccc2)cc2c(=O)n3ccccc3nc2n1CCCN1CCOCC1	-76.2
O=C(O)C1CCCN(S(=O)(=O)c2cccc3cccnc23)C1 (stereo not shown)	10.9
O=[N+]([O-])c1ccc(CSc2nnc3ccccn23)cc1	-57.2
COc1ccccc1N1CCN(S(=O)(=O)c2ccc3c(c2)oc(=O)n3C)CC1	26
CC1(C)CC(=O)C(CC(=O)N2CCC(Cc3ccccc3)CC2)C(=O)C1	34.8
Cn1c(=O)c2c(nc(N/N=C/c3cccnc3)n2Cc2ccc(F)cc2)n(C)c1=O	-16.8
Cn1c(=O)n(CCOc2ccc([N+](=O)[O-])cc2)c2ccccc21	-65.3
NC1=C([N+](=O)[O-])C(c2ccc3c(c2)OCO3)c2c(c3ccccc3oc2=O)O1 (stereo not shown)	-21.3
CCN(CC)c1ccc2cc(-c3nc4ccccc4n3C)c(=O)oc2c1	22.9
O=C(NC(=S)NNC(=O)c1ccccc1O)c1cccc([N+](=O)[O-])c1	26.2
CC1CC(C)CN(C(=O)c2cc(S(=O)(=O)N3CCCCC3)ccc2Cl)C1 (stereo not shown)	-37.7
O=C(NCc1ccc2c(c1)OCO2)C1CCCN1C(=O)Nc1cccc(Cl)c1 (stereo not shown)	-25.4
Br.COc1ccc(C2=CSC3=NCCN23)cc1F	-13.9
Cc1cc2cc3c(cc2nc1SCc1ccccn1)OCCO3	5.43
Cc1cccc(NC(=S)NCc2ccc3c(c2)cc(C)n3C)c1C	-9.2
Cc1cc(NC(=O)Nc2ccc(Cl)cc2)n(C(C)(C)C)n1	17.7
COc1ccc(OCCn2c(=N)n(CCO)c3ccccc32)cc1.Cl	-24.2
CCOC(=O)c1nn(-c2ccccc2)c(=O)c(C#N)c1C	13.5
Cc1cc(=O)oc2cc(OCC(=O)NC3CCCCC3)ccc12	-60.7
COC(=O)c1ccc(NC(=O)CCN2CCN(c3ccccc3)CC2)cc1	-28.9
CCC1CCCCN1CCCNC(=O)c1ccc(CS(=O)(=O)c2ccccc2OC)o1 (stereo not shown)	6.46
COc1ccc(N2CCN(C(=S)NCCc3ccccc3)CC2)cc1	-5.71
CCC(=O)Nc1ccc(C(=O)Nc2ccc(OC)cc2[N+](=O)[O-])cc1	13.7
COc1ccc(C(=O)N2CCN(c3ccccc3Cl)CC2)cc1S(=O)(=O)NC1CC1	-32.7
